Test [1] is described as follows: antimalarial activity against Dd2 strain (AID 2302;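 active = growth inhibition above 50% at the single 2 µM test dose, taken to imply half-maximal potency below 2 µM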;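 also: 0% = DMSO untreated growth and 100% = chloroquine plus artemisinin killed control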). The following applies: P. falciparum Dd2 in RBCs, LDH growth readout, 72 h; at 2 µM; active compounds read high.
Test [2] in a line: human hepatoma cell viability loss – ATP luminescence, cytotoxicity control for P. falciparum antimalarial project, primary screen (AID 2303;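 active = inhibition above 50%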;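 also: 0% = DMSO wells and 100% = digitonin-killed cells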). The following applies: HepG2 viability, 24-48 h, at 10 µM, active compounds read high.
The target of test [3] is L-lactate dehydrogenase (Plasmodium falciparum (isolate CDC / Honduras)) (UniProt Q27743). Put plainly: PfLDH activity inhibition – cell lysate, 3D7 strain, counter-screen for P. falciparum growth inhibition project (AID 2304).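 Also: 0% = vehicle and 100% = reference inhibitor.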 As to conditions: P. falciparum 3D7 crude extract, LDH APAD/NBT absorbance; at 2 µM; active compounds read high.
The nature of test [4]: inhibition of 3D7 malaria parasite growth – strain 3D7 (AID 2306).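 Also: 0% = DMSO wells and 100% = chloroquine plus artemisinin control wells.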 As to conditions: P. falciparum 3D7 erythrocytic growth, LDH absorbance, 72 h; at 2 µM; active compounds read high.
The target of test [5] is Calcium-dependent protein kinase 1 (Plasmodium falciparum (isolate 3D7)) (UniProt P62344). Put plainly: PfCDPK1 kinase inhibitors, biochemical, TCAMS library (AID 1159585; cut-off not given, nearly all actives have IC50 up to about 0.98 µM;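 also: inhibitors leave more ATP so luminescence rises with inhibition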). As to conditions: recombinant PfCDPK1, Kinase-Glo ATP depletion luminescence. On the technique in general: In Kinase-Glo more light means more ATP remaining.
The target of test [6] is Plasmodium falciparum protein kinase 6 (PK6, PF3D7_1337100) (UniProt Q8IDW1). Put plainly: PfPK6 kinase inhibitors, biochemical, TCAMS library (AID 1159586). As to conditions: recombinant PfPK6, Kinase-Glo ATP depletion luminescence.
In test [7] the target is Protein kinase 7 (PK7), Plasmodium falciparum 3D7 (PF3D7_0213400) (UniProt Q7YTF7). Nature of the test: inhibition of Plasmodium PK7 catalytic activity – biochemical, TCAMS antimalarial set, Kinase-Glo luminescence (AID 1159587). The following applies: recombinant PfPK7, Kinase-Glo ATP depletion luminescence.
Test [8] concerns the target Calcium-dependent protein kinase 4 (Plasmodium falciparum (isolate 3D7)) (UniProt Q8IBS5). Nature of the test: PfCDPK4 kinase inhibitors, biochemical, TCAMS library (AID 1159588; cut-off not given, nearly all actives have IC50 up to about 0.91 µM). As to conditions: recombinant PfCDPK4, Kinase-Glo ATP depletion luminescence.

Values without a mark were called inactive. For some of these results: Entries with a potency or affinity are not part of this list. The source made the active and inactive calls. Unless noted, no rule for the calls is given here.

Plasmodium falciparum protein kinase 6 (PK6, PF3D7_1337100), sequence (Q8IDW1 1-305): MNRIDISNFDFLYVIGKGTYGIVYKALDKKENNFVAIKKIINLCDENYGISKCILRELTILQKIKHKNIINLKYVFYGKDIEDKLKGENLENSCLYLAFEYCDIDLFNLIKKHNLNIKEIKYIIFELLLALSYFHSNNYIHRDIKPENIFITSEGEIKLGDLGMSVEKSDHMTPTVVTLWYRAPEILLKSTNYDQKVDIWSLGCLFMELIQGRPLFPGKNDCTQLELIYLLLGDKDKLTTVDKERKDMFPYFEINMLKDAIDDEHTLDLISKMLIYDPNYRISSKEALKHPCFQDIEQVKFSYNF
Protein kinase 7 (PK7), Plasmodium falciparum 3D7 (PF3D7_0213400), sequence (Q7YTF7 1-343): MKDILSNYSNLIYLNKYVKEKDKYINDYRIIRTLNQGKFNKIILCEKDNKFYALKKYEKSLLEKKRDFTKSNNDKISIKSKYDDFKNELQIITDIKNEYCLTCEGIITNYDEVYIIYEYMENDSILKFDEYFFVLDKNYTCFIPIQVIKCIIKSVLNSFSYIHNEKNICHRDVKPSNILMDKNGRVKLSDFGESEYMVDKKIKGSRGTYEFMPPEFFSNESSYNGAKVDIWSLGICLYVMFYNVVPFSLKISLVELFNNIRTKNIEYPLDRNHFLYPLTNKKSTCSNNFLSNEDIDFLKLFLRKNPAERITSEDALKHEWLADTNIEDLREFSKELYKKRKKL
Calcium-dependent protein kinase 1 (Plasmodium falciparum (isolate 3D7)), sequence (P62344 whole entry, looked up): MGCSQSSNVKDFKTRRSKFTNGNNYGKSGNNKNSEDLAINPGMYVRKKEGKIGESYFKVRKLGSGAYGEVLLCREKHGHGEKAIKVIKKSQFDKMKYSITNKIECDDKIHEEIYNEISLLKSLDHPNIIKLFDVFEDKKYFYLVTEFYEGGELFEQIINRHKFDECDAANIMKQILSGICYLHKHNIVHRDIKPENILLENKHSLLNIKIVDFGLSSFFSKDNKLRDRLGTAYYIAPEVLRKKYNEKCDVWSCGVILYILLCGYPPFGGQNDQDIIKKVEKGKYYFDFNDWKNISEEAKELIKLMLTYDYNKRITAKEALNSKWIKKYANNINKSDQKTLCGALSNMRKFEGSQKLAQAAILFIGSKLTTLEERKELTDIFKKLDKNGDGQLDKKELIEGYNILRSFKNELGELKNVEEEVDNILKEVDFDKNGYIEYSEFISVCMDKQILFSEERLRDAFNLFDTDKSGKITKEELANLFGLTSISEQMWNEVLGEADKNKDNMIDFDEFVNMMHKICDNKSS
Calcium-dependent protein kinase 4 (Plasmodium falciparum (isolate 3D7)), sequence (Q8IBS5 whole entry, looked up): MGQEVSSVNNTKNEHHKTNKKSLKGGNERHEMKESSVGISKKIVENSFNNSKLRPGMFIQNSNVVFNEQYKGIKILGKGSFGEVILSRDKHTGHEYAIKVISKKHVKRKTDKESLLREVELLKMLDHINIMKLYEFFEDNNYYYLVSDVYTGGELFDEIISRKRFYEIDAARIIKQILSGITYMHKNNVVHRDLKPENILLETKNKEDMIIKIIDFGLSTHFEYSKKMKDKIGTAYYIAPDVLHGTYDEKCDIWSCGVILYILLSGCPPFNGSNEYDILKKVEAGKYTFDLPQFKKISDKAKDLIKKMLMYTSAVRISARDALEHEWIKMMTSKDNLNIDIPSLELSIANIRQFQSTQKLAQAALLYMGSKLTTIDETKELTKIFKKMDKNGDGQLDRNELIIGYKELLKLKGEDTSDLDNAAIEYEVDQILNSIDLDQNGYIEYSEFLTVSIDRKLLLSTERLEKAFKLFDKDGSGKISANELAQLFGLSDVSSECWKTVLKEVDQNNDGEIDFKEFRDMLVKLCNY
L-lactate dehydrogenase (Plasmodium falciparum (isolate CDC / Honduras)), sequence (Q27743 whole entry, looked up): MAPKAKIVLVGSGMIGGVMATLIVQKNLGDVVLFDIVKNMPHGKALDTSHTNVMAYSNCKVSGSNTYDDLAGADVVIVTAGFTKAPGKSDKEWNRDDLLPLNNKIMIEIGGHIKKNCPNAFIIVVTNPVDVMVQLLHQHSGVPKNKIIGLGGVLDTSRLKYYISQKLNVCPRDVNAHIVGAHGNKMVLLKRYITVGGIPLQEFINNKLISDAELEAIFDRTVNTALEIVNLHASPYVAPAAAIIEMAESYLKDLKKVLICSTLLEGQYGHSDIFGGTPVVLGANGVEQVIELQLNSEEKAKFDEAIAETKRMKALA

One may read the inhibition as the change of the read-out against control, counted positive when it falls. Consider `COc1cc2c(cc1C(F)(F)F)N(C(=O)Nc1cc(-c3ccncc3)cc(-c3cccnc3)c1)CC2`, for which the growth inhibition was 50% (active) in test [1] and 95% (active) in test [4]. Further, the inhibition in test [2] was 64% (active); in test [3], 7%. The result in test [5], in test [6], in test [7] and in test [8] was inactive.
As for `CN(C)c1ccc(CN2CCC(CNC(=O)c3cc(-c4ccccc4Cl)cs3)C2)cc1` (stereo unspecified), the growth inhibition is 5% in test [1] and 91% (active) in test [4]. The inhibition is 29% in test [2] and -3% in test [3]. Besides, the outcome in test [5], in test [6], in test [7] and in test [8] was inactive.
In the case of `C=CCNC(=O)CCCN=C(N)N`, the growth inhibition in test [1] is 12%; in test [4] it was 98% (active). For the same compound, the results for the inhibition in test [2] and in test [3] were -9% and -1%, respectively. For the same compound, the outcome in test [5], in test [6], in test [7] and in test [8] was inactive.
With `Cc1cc(F)ccc1C1CCN(CCCCNC(=O)c2ccc(NC(=O)c3ccc(Cl)cc3)cc2)CC1`, the growth inhibition is 79% (active) in test [1] and 101% (active) in test [4]. In addition, the inhibition in test [2] is 19%; in test [3], 0%. Besides, the result in test [5], in test [6], in test [7] and in test [8] was inactive.
For `CC(C)C[C@@H](/C=N/NC(N)=O)NC(=O)[C@H](CC(C)C)NC(=O)[C@H](CC(C)C)NC(=O)OCc1ccccc1`, the growth inhibition was 99% (active) in test [1] and 100% (active) in test [4]. In addition, the figures for the inhibition in test [2] and in test [3] were 41% and -1%, respectively. For the same compound, the result in test [5], in test [6], in test [7] and in test [8] was inactive.
As for `O=C(c1ccccc1)N1COCC(CCN2CCC(N3CCCC3)CC2)(c2ccc(Cl)c(Cl)c2)C1` (stereo unspecified), the growth inhibition in test [1] was 9%; in test [4], 83% (active). The results for the inhibition in test [2] and in test [3] were 18% and 0%, respectively. The outcome in test [5], in test [6], in test [7] and in test [8] was inactive.
As to `S=C(NCCCCCN1CCC(c2c[nH]c3ccccc23)CC1)Nc1cccc(I)c1`, the growth inhibition was 14% in test [1] and 99% (active) in test [4]. The inhibition in test [2] was 69% (active); in test [3], -3%. Also, the result in test [5], in test [6], in test [7] and in test [8] was inactive.
Turning to `NCCCNc1ccnc2cc(Cl)ccc12`, the growth inhibition in test [1] is 25%; in test [4] it was 101% (active). The values for the inhibition in test [2] and in test [3] were 14% and 0%, respectively. For the same compound, the result in test [5], in test [6], in test [7] and in test [8] was inactive.
Turning to `Clc1cc(Nc2ncnc3sc(C#C[C@H]4CCCN4)cc23)ccc1OCc1cccnc1Cl`, the results for the growth inhibition in test [1] and in test [4] were 93% (active) and 101% (active), respectively. Moreover, the inhibition in test [2] is 9%; in test [3], -3%. In addition, the outcome in test [5], in test [6], in test [7] and in test [8] was inactive.
As for `CN1CCN(c2ccnc3ccc(NC(=O)c4ccc(Cl)c(Cl)c4)cc23)CC1`, the growth inhibition was 64% (active) in test [1] and 100% (active) in test [4]. Further, the inhibition in test [2] was 4%; in test [3], 2%. In addition, the outcome in test [5], in test [6], in test [7] and in test [8] was inactive.
On to `Cc1ccccc1C1CCN(C2CCC(NC(=O)c3ccc(-c4ccccc4)s3)CC2)CC1` (stereo unspecified), for which the growth inhibition was 84% (active) in test [1] and 101% (active) in test [4]. Besides, the inhibition was 26% in test [2] and 0% in test [3]. The outcome in test [5], in test [6], in test [7] and in test [8] was inactive.
With `Cc1cc(C2CCN(CCCCNC(=O)c3ccc(NC(=O)c4ccc(Cl)cc4)cc3)CC2)c(C)cc1OC(C)C`, the figures for the growth inhibition in test [1] and in test [4] were 92% (active) and 100% (active), respectively. Besides, the figures for the inhibition in test [2] and in test [3] were 22% and 7%, respectively. The outcome in test [5], in test [6], in test [7] and in test [8] was inactive.
`Nc1ccc2c(N)c3ccccc3nc2c1`: the growth inhibition in test [1] was 74% (active); in test [4], 93% (active). Moreover, the figures for the inhibition in test [2] and in test [3] were 20% and -2%, respectively. Further, the result in test [5], in test [6], in test [7] and in test [8] was inactive.
With `CCCN1CCN(CC(O)CNC(=O)Nc2ccc(Br)cc2)CC1` (stereo unspecified), the growth inhibition was 100% (active) in test [1] and 101% (active) in test [4]. In addition, the inhibition in test [2] was 10%; in test [3], 0%. Moreover, the result in test [5], in test [6], in test [7] and in test [8] was inactive.
Turning to `Cc1ccc2[nH]ncc2c1N(CC1CCCCC1)c1ccnc(Nc2ccc(OCC(O)CN3CC=CCC3)cc2)n1` (stereo unspecified), the growth inhibition is 79% (active) in test [1] and 100% (active) in test [4]. The inhibition in test [2] was 29%; in test [3], -4%. Further, the outcome in test [5], in test [6], in test [7] and in test [8] was inactive.
On to `O=C(Cn1c(SCc2cccc(F)c2F)cc(=O)c2ccccc21)N(Cc1ccc(-c2ccc(C(F)(F)F)cc2)cc1)C1CCN(CCO)CC1`, for which the growth inhibition in test [1] was 81% (active); in test [4], 89% (active). Besides, the figures for the inhibition in test [2] and in test [3] were 50% (active) and 4%, respectively. The result in test [5], in test [6], in test [7] and in test [8] was inactive.
As for `CC(C)CCNc1nc(NCCCc2ccccc2)c2cc(O)ccc2n1`, the growth inhibition in test [1] is 95% (active); in test [4], 101% (active). The inhibition was 14% in test [2] and -1% in test [3]. In addition, the result in test [5], in test [6], in test [7] and in test [8] was inactive.

These data come from PubChem BioAssay.
